# Screening results deposited in PubChem by National Center for Advancing Translational Sciences (NCATS).
# ALDH1A1 block: ALDH1A1 (human) enzyme inhibition; P00352; Purified ALDH1A1, NADH fluorescence, propionaldehyde substrate; Potency, µM (doses to about 75.3 µM), inactives show at the highest dose activity, negative = inhibition, usual class: inhibitors; 220,000 tested, 7.3% active;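 also: potency is read from the fitted curve at half-maximal effect; plate controls were no enzyme wells and a reference inhibitor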
# Target sequence (P00352 whole entry, looked up): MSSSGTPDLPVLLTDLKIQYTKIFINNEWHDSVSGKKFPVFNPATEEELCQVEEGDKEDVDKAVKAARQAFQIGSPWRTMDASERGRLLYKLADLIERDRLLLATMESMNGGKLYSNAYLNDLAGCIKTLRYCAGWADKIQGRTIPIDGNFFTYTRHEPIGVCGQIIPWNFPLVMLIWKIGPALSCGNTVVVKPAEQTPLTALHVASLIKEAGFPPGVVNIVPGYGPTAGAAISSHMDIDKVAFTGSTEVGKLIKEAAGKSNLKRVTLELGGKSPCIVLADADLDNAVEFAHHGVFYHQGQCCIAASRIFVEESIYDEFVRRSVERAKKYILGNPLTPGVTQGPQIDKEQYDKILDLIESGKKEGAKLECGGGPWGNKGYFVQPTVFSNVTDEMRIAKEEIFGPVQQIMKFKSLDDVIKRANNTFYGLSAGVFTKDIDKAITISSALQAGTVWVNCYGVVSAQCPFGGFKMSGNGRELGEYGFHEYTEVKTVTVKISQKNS
# PNC assembly inh: inhibitors of perinucleolar compartment assembly; activity change (PNC), negative = inhibition, % at 10 µM; PC3M PTB-GFP, PNC prevalence imaging, 16 h; stronger effect = lower value; 140,000 tested, 3.1% active;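 active = readout at or below -70, meaning at least 70% loss of cells showing the perinucleolar compartment, a nuclear body marking cancer cells; inconclusive = readout between -30 and a set limit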;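 also: plate controls were DMSO wells for no effect and camptothecin positive control wells for full effect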
#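 Compounds are pinned in duplicate onto adhered PC3M cells stably expressing GFP-tagged PTB and incubated 16 h at 37 C. Cells are then fixed, nuclei stained with Hoechst, and PNC-positive cells counted.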
# HPGD inh: inhibitors of human 15-hydroxyprostaglandin dehydrogenase (HPGD); 150,000 tested, 4.3% active; AID 894; Potency, µM, for inactives: at the highest dose activity change, negative = inhibition, actives largely listed as inhibitors; P15428; purified HPGD, NADH fluorescence kinetic, PGE2 substrate; also: potency is read from the fitted curve at half-maximal effect
#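 20 nM HPGD preincubated 15 min at room temperature with compound in 50 mM Tris-HCl pH 8, 0.01% Tween 20. Started with 1 mM NAD+ and 30 uM prostaglandin E2; NADH fluorescence (360/450 nm) read 5 times over 30-s intervals, last minus first.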
# Starred values were filed as active, the others as inactive; u = inconclusive; x = no result given; [ ] = another dose, or the depositor's remark. Most compounds without a hit are left out; they make up all but 11% or so of the library. Unless noted, calls follow the shape of the dose curve; as a rule, active = well fitted inhibition curve with a large enough effect (not every such curve was filed as active); inconclusive = small, poorly fitted or top-dose-only effect, or another doubt; inactive = no such curve, though single readings can be large or run the other way. Unless noted, % is scaled to controls: 0 for no effect and ±100 for the full control effect.
SMILES,ALDH1A1 block,PNC assembly inh,HPGD inh
COc1cc(S(=O)(=O)NCCc2ccc3c(c2)OCO3)ccc1-n1cnnn1,u,-28,-13%
O=C(NCCC1=CCCCC1)C1CCN(S(=O)(=O)c2cccc3nsnc23)CC1,5%,-20,-9%
Cc1ccc(Cn2nnc3c(=O)n(CC(=O)NCc4ccco4)cnc32)cc1,-2%,-12,u
CC1CCN(c2ccc(NC(=S)NC(=O)c3ccco3)cc2)CC1,u,39,-26%
O=c1cc(-c2ccccc2)oc2cc(OCc3ccccc3)cc(O)c12,-4%,x,x
Cc1ccc(NC(=O)/C=C/C(=O)O)c([N+](=O)[O-])c1,18µM*,-22,-7%
O=C(CSc1ccc(C(F)(F)F)cc1[N+](=O)[O-])Nc1ccc2ccccc2c1,5.6µM*,9,-7%
O=C(Oc1cc(-c2ccccc2)no1)c1cccc(C(F)(F)F)c1,7.9µM*,42,-17%
OC(CNc1ccccc1)COc1ccc(OCC(O)CNc2ccccc2)cc1 (stereo unspecified),4%,u,-16%
O=C(OCc1nnc(-c2ccccc2)o1)c1cc2ccccc2cc1O,3%,x,x
COc1ccc(S(=O)(=O)Nc2cccc(NC(C)=O)c2)cc1,9%,u,-6%
Cc1cccc(-n2c(SCC(=O)Nc3ncc(Cl)cc3Cl)nc3ccccc32)c1,-6%,-108*,-10%
O=C1CCCC(=O)N1c1ccc(N2CCN(c3ccc([N+](=O)[O-])cc3)CC2)c([N+](=O)[O-])c1,-7%,18,-14%
COC(=O)c1ccc(C(=O)OC)c(NC(=O)COc2ccccc2OC)c1,13µM*,8,-22%
O=S(=O)(c1ccc(NC(=S)N/N=C/c2c3ccccc3cc3ccccc23)cc1)N1CCOCC1,10µM*,x,x
CCC1CCc2c(sc(NC(=O)CSc3nc(-c4ccco4)cc(C(F)(F)F)n3)c2C#N)C1 (stereo unspecified),u,-26,u
CCCN1CC23C=CC(O2)C(C(=O)O)C3C1=O (stereo unspecified),8%,-4,-10%
CCOC(=O)C(CC)n1cnc2c(oc3ccccc32)c1=O (stereo unspecified),u,49,-8%
CCOC(=O)C1CCN(c2c(NCc3ccc(C(=O)NCCC(C)C)cc3)c(=O)c2=O)CC1,-12%,54,3.5µM*
CCCC[C@@H]1C[C@H]1C(NC(=O)c1cccs1)c1ccc(C(F)(F)F)cc1 (stereo partly specified),-14%,x,-26%
CC(=O)NC1=C(C#N)C(c2ccccc2)c2c(ccc3ccccc23)O1 (stereo unspecified),2%,-25,-30%
O=C(O)CSc1cc(NS(=O)(=O)c2cccc([N+](=O)[O-])c2)c2ccccc2c1O,3.5µM*,x,x
CCNC(=S)NC1CC2CCCC(C1)N2Cc1ccco1 (stereo unspecified),3%,65,-8%
CSc1ccccc1NC(=O)COc1ccccc1Cl,-12%,60,25µM*
Cc1nnc2n1NC(c1ccc(Cl)cc1)C(C(=O)N(C)C1CCCCC1)S2 (stereo unspecified),-10%,16,-7%
SMILES,ALDH1A1 block,PNC assembly inh,HPGD inh
CCOC(=O)C(=O)c1csc(NC(=O)CCSc2ccc(C)cc2)n1,-7%,x,x
NC(=O)c1ccc(NC(=O)Cc2csc(-c3ccccc3)n2)cc1,11%,x,x
CC(C)CC(=O)c1c[nH]c(C(=O)NCc2cccs2)c1,10%,20,-6%
CCN1CCN(C(c2ccc(OC)cc2)C(O)C(=O)c2c[nH]c3ccccc23)CC1 (stereo unspecified),-4%,49,4%
OC[C@@H]1O[C@@H](n2cnc3c(NC4CCCC4)ncnc32)[C@H](O)[C@H]1O,-7%,x,-7%
Cc1cnn(-c2ccc3nnc(-c4ccc(Br)cc4)n3n2)c1,5%,u,u
CCc1cc[n+](C2=C([O-])c3ccccc3C(=O)/C2=N\S(=O)(=O)c2cccs2)cc1,u,u,-10%
c1ccc2c(c1)ncn2CCCCOc1ccc2c(c1)CCC2,14µM*,50,u
CCC(=NCCN1CCNCC1)C1=C(O)CC(C)(C)CC1=O,u,-21,-2%
O=C(Nc1ccc(Cc2ccncc2)cc1)c1cccc([N+](=O)[O-])c1,7%,-17,1.4µM*
O=C(c1cccs1)c1ccc(-c2cccs2)s1,u,-2,u
c1nc(N2CCCCC2)c2[nH]cnc2n1,1%,-119*,-11%
C=CCNC(=O)c1cc(Cl)ccc1[N+](=O)[O-],6%,9,-10%
Cc1nnc(SCCn2c(N3CCCC(C)C3)nc3c2c(=O)n(C)c(=O)n3C)s1 (stereo unspecified),u,22,8%
COc1ccc(-c2[nH]ncc2CN(C)CCc2c(C)n[nH]c2C)c(F)c1,10µM*,x,x
CC(C(=O)Nc1ccccc1-c1ccccc1)N1CCCCC1 (stereo unspecified),20µM*,9,-17%
Cc1ccc(S(=O)(=O)N(c2ccccc2)C2CCS(=O)(=O)C2)cc1 (stereo unspecified),-3%,29,-2%
CC1CCN(C(=O)CN(c2cccc(F)c2)S(C)(=O)=O)CC1,4%,x,x
O=C(N/N=C/c1ccc(O)cc1O)/C(=C/c1ccccc1)CCO,-3%,39,-4%
Cc1ccc(-c2nc3ccccc3[nH]2)cc1NC(=O)c1ccc2c(c1)OCO2,5%,u,-11%
COc1cccc(OCCCCCCN2CCOCC2)c1,4µM*,2,-9%
COc1cccc(OC2OC3COC(C)(C)OC3C(O)C2NC(C)=O)c1 (stereo unspecified),4%,x,x
NC(=O)c1c(NC(=O)c2cccnc2Cl)sc2c1CCCC2,-16%,-24,u
Cc1ccc(S(=O)(=O)Nc2ccc(Br)cc2/C=N/n2cnnc2)cc1,28µM*,45,-3%
Cc1ccc(-n2nnc3c(SCC(=O)NCc4ccco4)ncnc32)cc1,0%,-7,u
SMILES,ALDH1A1 block,PNC assembly inh,HPGD inh
CCOc1ccc2nc(SC3CC(=O)N(c4ccc(OC)cc4OC)C3=O)sc2c1 (stereo unspecified),25µM*,x,x
COc1ccc(NC(=O)CN2CCN(c3ccccc3)CC2)cc1,-1%,x,x
Cc1ccc(S(=O)(=O)Nc2ccc(NC(=O)c3cccnc3)cc2)cc1,14µM*,x,x
COC(=O)c1sc(NC(=S)NC(=O)c2ccccc2C)nc1C,12%,x,x
O=C(/C=C/c1ccc(Cl)cc1Cl)N1CCN(c2ccccc2[N+](=O)[O-])CC1,8%,0,-16%
CCN(CC)C(=O)C1=C(C)NC(=S)NC1c1ccc(C)s1 (stereo unspecified),8.9µM*,x,x
CCOC(=O)c1c(NC(=O)C(C)Sc2cccc[n+]2[O-])sc2c1CCN(Cc1ccccc1)C2 (stereo unspecified),u,16,-19%
Cc1ccc(NC(=O)COc2cccc3ccc(C)nc23)c(Br)c1,u,-16,11µM*
O=C1/C(=C\c2ccc(-c3ccccc3Cl)o2)SC(=S)N1CC1CCCO1 (stereo unspecified),1.4µM*,-16,-19%
COc1ccc(C(N)=S)c(OC)c1,13µM*,-1,40µM*
Cc1ccccc1N=Cc1c(O)n(-c2nccs2)c(=O)c2ccccc12,-11%,20,-9%
